Results taken from PubChem BioAssay (NCATS).
Results filed as inconclusive are left out. Calls of active or inactive are those of the source. The call rests on the fitted dose curve; in most records, active means well fitted cell-killing curve with a large enough effect; inconclusive means small, poorly fitted or top-dose-only effect; inactive means flat fitted curve, though single readings scatter.

Assay: MultiTox-Fluor Cytotoxicity Assay - LYMP1-001 - Live Cells (AID 947);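 on activity change, negative = cytotoxicity: 0% = DMSO only and full inhibition = tetraoctylammonium bromide control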
Conditions: LYMP1-001 lymphoblastoid cells, live-cell protease fluorescence viability; series mostly up to 92.2 µM; activity change, negative = cytotoxicity: at the top concentration
From the text: NIH Chemical Genomics Center [NCGC]
NIH Molecular Libraries Screening Centers Network [MLSCN]
National Institutes of Environmental Health Sciences [NIEHS]
National Toxicology Program [NTP]
We have developed a 1536-well cell-based assay for quantitative high throughput screening (qHTS) against a number of cell lines to determine in vitro cytotoxicity of small molecules. This particular assay uses a human lymphoblastoid cell line (LYMP1-001) purchased from Coriell Institute.
NCGC Assay Protocol Summary:
The MultiTox-Fluor Cytotoxicity Assay (Promega) is a homogeneous method to simultaneously measure the relative number of live and dead cells in culture by detecting changes in cell membrane integrity. There are two fluorogenic peptide substrates in the assay reagent. Viable cells are determined when the cell-permeant substrate (GF-AFC) enters the cell and is cleaved by protease from live cells resulting in liberated fluorophore. This live-cell protease activity restricted to viable cells is proportional to cell number. The dead cells are determined by using fluorogenic cell-impermeant peptide substrate (bis-AAF-R110) which cleaved by dead cell proteases leaking from damaged cell membrane.
Using the MultiTox-Fluor Cytotoxicity Assay, the relative number of live cells was measured in the lymphoblastoid cell line with complete culture medium following compound treatment for 16 hours. The assay was performed in opaque black Kalypsys 1536-well plates. In the screen, tetraoctylammonium bromide was used as positive control. Library compounds were measured for their ability to cause acute toxicity in the cell line, as reflected by a decrease in live cell protease activity, in a concentration-dependent manner. […] AC50 values were determined from concentration-response data modeled with the standard Hill equation.
qHTS protocol for MultiTox-Fluor Cytotoxicity assay
[Step] [Parameter] [Value] [Description]
1. Reagent; 5 uL; 2500 lymphoblastoid cells/well
2. Time; 5 hr; 37 C incubation
4. Controls; 23 nL; Tetraoctylammonium bromide 6.4pM to 92 uM
5. Time; 16 hr; 37 C incubation
6. Reagent; 5 uL; MuliTox-Fluor Assay reagent
7. Time; 60 min; Room Temperature
8. Detection; live-cell fluorescence (Ex/Em=405/510); EnVision plate reader
Keywords: cell viability, cytotoxicity, lymphoblastoid cell line, fluorescence, NTPHTS, NTPHTS_NCGC, NIEHS, EPA, DSSTox, MLSMR, MLSCN, NIH Roadmap, qHTS, NCGC
Potency means the concentration at half of the fitted maximal effect.

SMILES | activity change, negative = cytotoxicity | Potency
CCCCOCCOP(=O)(OCCOCCCC)OCCOCCCC | -9.66% (inactive) | 
COP(=S)(OC)Oc1ccc([N+](=O)[O-])cc1 | -17.1% (inactive) | 
ClC1=C(Cl)C2(Cl)C3C4CC(C5OC45)C3C1(Cl)C2(Cl)Cl (stereo not given) |  | 15.8 µM (active)
COC(=O)NC(=S)Nc1ccccc1NC(=S)NC(=O)OC | -21.6% (inactive) | 
Clc1nc(Cl)nc(Cl)n1 | 5.89% (inactive) | 
CCCOC(=O)c1ccccc1C(=O)OCCC | 5.85% (inactive) | 
C=CCc1ccc2c(c1)OCO2 | -22.8% (inactive) | 
OCC(Br)CBr (stereo not given) | 12% (inactive) | 
O=C(Cl)/C=C/C(=O)Cl | 1.28% (inactive) | 
Nc1c(Cl)c(Cl)nc(C(=O)O)c1Cl | -2.37% (inactive) | 
CC(O)CCl (stereo not given) | -16.1% (inactive) | 
O=C1C(Cl)=C(Cl)C(=O)C(Cl)=C1Cl |  | 39.8 µM (active)
CCOCN(C(=O)CCl)c1c(C)cccc1CC | -14% (inactive) | 
O=[N+]([O-])c1cccc2ccccc12 | -2.97% (inactive) | 
Nc1ccc(Br)cc1 | -24.7% (inactive) | 
CCSC(=O)Cl | 21.9% (inactive) | 
O=C=NC1CCCCC1 |  | inactive
OCC1CO1 (stereo not given) | -2.25% (inactive) | 
CCCCOC(=O)c1ccccc1C(=O)OCCCC | 14.3% (inactive) | 
CN=C=S | 7.6% (inactive) | 

SMILES | activity change, negative = cytotoxicity | Potency
C1CCC2CCCCC2C1 (stereo not given) | 5.85% (inactive) | 
Cc1ccc(O)c(C)c1 | -3.69% (inactive) | 
Clc1cc(Cl)c(-c2cc(Cl)c(Cl)cc2Cl)cc1Cl | 7.47% (inactive) | 
COc1ccc(N)cc1 |  | inactive
Cc1ccc2ccccc2c1 | -17% (inactive) | 
CCOP(=S)(OCC)Oc1ccc([N+](=O)[O-])cc1 |  | inactive
CCC[CH2][Sn]([Cl])([Cl])[Cl] | -3.98% (inactive) | 
COc1ccc(C=O)cc1OC | -4.55% (inactive) | 
NC(=S)Nc1ccccc1 |  | inactive
C=CC1CC=CCC1 (stereo not given) | -35.3% (inactive) | 
CC(Cl)Cl | 6.13% (inactive) | 
Clc1cccc(C(Cl)(Cl)Cl)n1 | -3.35% (inactive) | 
Clc1nc(Cl)nc(Nc2ccccc2Cl)n1 | -4.16% (inactive) | 
N#CCCCl |  | inactive
C=CC(=O)OCC | -17.7% (inactive) | 
Nc1ccccc1Cl | 1.76% (inactive) | 
ClCBr | 21.2% (inactive) | 
C=CC(=C)C | -12.6% (inactive) | 
C[C@]12CC[C@H]3[C@@H](CCC4=CC(=O)CC[C@@]43C)[C@@H]1CC[C@@H]2O | 1.29% (inactive) | 
Clc1ccc2ccccc2c1 | -19.7% (inactive) | 
